We go through 60 sequences from the supplement of paper PMC10338343.

± gives the standard deviation.

Assay [1] deals with MILI (PIWIL2) piRISC loaded with piRNA #1 (26 nt). Nature of the assay: pre-steady-state target cleavage rate (min^-1); guide: piRNA #1 5'p-UGAGGUAGUAGGUUGUAUAGUAUCCA; higher = faster piRNA-guided slicing of the target. Conditions: auxiliary factor: 500 nM mouse GTSF1. In short, it runs like this: (§1)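 A transcribed, DNA-blocked target RNA library (0.1 nM) and 1 nM active affinity-purified piRISC bearing one synthetic guide were incubated in HEPES–potassium acetate buffer at 33 °C for 0–8 or 0–960 min, either with or without 500 nM GTSF1 partner protein. Uncleaved targets were sequenced, normalised to depth and to weakly complementary targets, and pooled over three trials, with k3 capped at 0.0001 min^-1. The pre-steady-state cleavage rate was derived with a burst-and-steady-state fit.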

The subject of assay [2] is EfPiwi piRISC loaded with piRNA #1 (26 nt). In words: pre-steady-state target cleavage rate (min^-1); auxiliary factor: 500 nM Ephydatia muelleri Gtsf1; guide: piRNA #1 5'p-UGAGGUAGUAGGUUGUAUAGUAUCCA; MIWI and MILI are mouse PIWI proteins and EfPiwi is from a freshwater sponge; tags in brackets are library labels; higher = faster piRNA-guided slicing of the target. In short, it runs like this:
as §1

As for GGAGAGGAUACUAAACAACCUACAACCUCA, the “pre-steady-state target cleavage rate” value was found to be 0.119 ± 0.014 in assay [1] and 0.00196 ± 0.0019 in assay [2].
In the same order, the values of GGAGACGAUACAAUACAACCUACAACCUCA are 0.152 ± 0.018 and 0.00274 ± 0.0027.
In the same order, the values of GGAGACCUAACUAUACAACCUAGUACCUCA are 0.016 ± 0.0088 and 0.00385 ± 0.0021.
The matching figures for GGAGACGAUACAAUACAACCUACUACCACA: 0.204 ± 0.019 and 0.00392 ± 0.0029.
Take GGAGAGGAUACUUUACAAGCUACUACCUCA: the “pre-steady-state target cleavage rate” value in assay [1] was 0.149 ± 0.014; in assay [2], 0.00384 ± 0.0021.
In the same order, the values of GGAGAGCAUACUAUACAACCUAGUACCUCA are 0.0618 ± 0.013 and 0.00276 ± 0.0014.
In the same order, the values of GGAGUGGAUACUAAUACAACCUACUACCUCA are 0.135 ± 0.0082 and 0.08 ± 0.032.
For the sequence GGAGAGGAUACUAUACAACCUACAUCCUCA, the “pre-steady-state target cleavage rate” value stood at 0.00373 ± 0.0031 in assay [1] and 0.00358 ± 0.0016 in assay [2].
The matching figures for “GGAGACCUUACUAUACAACCUACUACCUCU [g2:g22:cont:t1U]”: 0.177 ± 0.017 and 1.04 ± 0.39.
The matching figures for GGAGACCAAACAAUACAACCUACUACCUCA: 0.0678 ± 0.024 and 0.00594 ± 0.0054.
The matching figures for GGAGUCGAUACAAUACAACCUACUACCUCA: 0.177 ± 0.012 and 0.00908 ± 0.0047.
Turning to GGAGACCAUACUUUACAACCUACUACCUGA, the “pre-steady-state target cleavage rate” value in assay [1] was 0.0887 ± 0.018; in assay [2], 0.00591 ± 0.0031.
The matching figures for GGAGACGAUACUAUACAACCUACUACCCA: 0.107 ± 0.024 and 0.00543 ± 0.0019.
The matching figures for GGAGACCUUCACUAUACAACCUACUACCUCA: 0.107 ± 0.017 and 0.00775 ± 0.0054.
The matching figures for GGAGACCUAUCUAUACAACCUACUACCUGA: 0.074 ± 0.011 and 0.00569 ± 0.0033.
As for GGAGACGAUACUAUACAAACCUACUACCUCA, the “pre-steady-state target cleavage rate” value in assay [1] amounted to 0.00373 ± 0.0026; in assay [2], 0.00846 ± 0.0032.
The matching figures for GGAGUGCAUACUAUACAACCUACAACCUCA: 0.0916 ± 0.01 and 0.00301 ± 0.0024.
In the same order, the values of GGAGAGGAAACUAUACAAGCUACUACCUCA are 0.179 ± 0.031 and 0.00403 ± 0.0014.
The matching figures for GGAGACGAUACUAUACAAGGUACUACCUCA: 0.0884 ± 0.013 and 0.00393 ± 0.0023.
For the sequence GGAGUGGUUACUAUACAAGCUACUACCUCA, the “pre-steady-state target cleavage rate” value in assay [1] was 0.213 ± 0.016; in assay [2], 0.00582 ± 0.0018.
In the same order, the values of GGAGACGAUACUAUUCAUCCUACUACCUCA are 0.264 ± 0.021 and 0.00763 ± 0.0036.
In the case of GGAGUGCAUACUAUACAACGUACUACCUCA, the “pre-steady-state target cleavage rate” value in assay [1] was 0.0301 ± 0.0044; in assay [2] it was 0.00739 ± 0.0027.
The matching figures for GGAGACCUUUCUAUACAACCUACUACCUCA: 0.0895 ± 0.0097 and 0.11 ± 0.036.
In the same order, the values of GGAGAGGUUACUAUUCAACCUACUACCUCA are 0.164 ± 0.0098 and 0.00359 ± 0.0029.
The matching figures for GGAGACCAUACUAUAUAACCUACUACCUCA: 0.155 ± 0.016 and 0.00757 ± 0.0042.
Consider GGAGACGUUACUAUACAACCUACUACGUCA, for which the “pre-steady-state target cleavage rate” value in assay [1] came to 0.0772 ± 0.016; in assay [2] it was 0.00396 ± 0.0018.
The matching figures for GGAGUGGAUACUACUACAACCUACUACCUCA: 0.193 ± 0.012 and 0.114 ± 0.038.
The matching figures for GGAGACCAUACUAUACAACGUACAACCUCA: 0.0214 ± 0.0035 and 0.00296 ± 0.0025.
Turning to GGAGAGGAUACUAUACAACCUACACCUCA, the “pre-steady-state target cleavage rate” value in assay [1] worked out at 0.00718 ± 0.0031; in assay [2] it was 0.00361 ± 0.002.
The matching figures for GGAGUGGAUACUAUACAACCUACUACCCA: 0.0544 ± 0.013 and 0.00631 ± 0.0022.
In the same order, the values of GGAGACCUAACUUUACAACCUACUACCUCA are 0.109 ± 0.025 and 0.00631 ± 0.0034.
GGAGUGGAUACUAUACAACCUAUUACCUCA: the “pre-steady-state target cleavage rate” value was 0.158 ± 0.014 in assay [1] and 0.0922 ± 0.034 in assay [2].
The matching figures for GGAGACGAUACUAUAGAACCUACUAGCUCA: 0.0159 ± 0.0077 and 0.00419 ± 0.0018.
The matching figures for GGAGACCAUACUAUUCAACCUACUUCCUCA: 0.1 ± 0.022 and 0.00483 ± 0.0048.
In the same order, the values of GGAGUGGAUACUAUACUACCUACUACCUGA are 0.104 ± 0.013 and 0.00352 ± 0.0018.
For GGAGACCAUACUAUAAAACCUACUACCUCA, the “pre-steady-state target cleavage rate” value was 0.2 ± 0.016 in assay [1] and 0.00433 ± 0.0026 in assay [2].
Consider GGAGAGGUUACUAUACAACGUACUACCUCA, for which the “pre-steady-state target cleavage rate” value in assay [1] amounted to 0.00751 ± 0.0028; in assay [2] it was 0.00457 ± 0.0015.
As for GGAGUGGAUACUAUACUAGCUACUACCUCA, the figures for the “pre-steady-state target cleavage rate” value in assay [1] and in assay [2] were 0.158 ± 0.011 and 0.0081 ± 0.0031, respectively.
The matching figures for GGAGUGGAUAGUAUACUACCUACUACCUCA: 0.113 ± 0.0097 and 0.00287 ± 0.0021.
The matching figures for GGAGACGAUACUAUACUACCUACUAGCUCA: 0.124 ± 0.018 and 0.00251 ± 0.0018.
Turning to GGAGACCUUACUAUUCAACCUACUACCUCA, the “pre-steady-state target cleavage rate” value was determined as 0.15 ± 0.012 in assay [1] and 0.00413 ± 0.0039 in assay [2].
The matching figures for GGAGAGGAUACUAUACAACCGUACUACCUCA: 0.00509 ± 0.0031 and 0.00659 ± 0.0028.
The matching figures for GGAGUGCAUACUAUACAACCUACUACCACA: 0.124 ± 0.013 and 0.00342 ± 0.0028.
In the same order, the values of GGAGACCUAACUAUAUAACCUACUACCUCA are 0.117 ± 0.015 and 0.0063 ± 0.0034.
On to GGAGAGGAUACUAUACAACCUACUACUCUCA, for which the “pre-steady-state target cleavage rate” value in assay [1] worked out at 0.123 ± 0.015; in assay [2] it was 0.00775 ± 0.0031.
In the same order, the values of GGAGACCUAAACUAUACAACCUACUACCUCA are 0.148 ± 0.018 and 0.00974 ± 0.0047.
The matching figures for GGAGAGGAUACUGAUACAACCUACUACCUCA: 0.17 ± 0.014 and 0.00615 ± 0.0037.
As to GGAGUCGAUACUAUUCAACCUACUACCUCA, the “pre-steady-state target cleavage rate” value came to 0.192 ± 0.012 in assay [1] and 0.00506 ± 0.0029 in assay [2].
In the same order, the values of GGAGACCUUACUAAACAACCUACUACCUCA are 0.112 ± 0.012 and 0.00463 ± 0.0036.
For the sequence GGAGUGGAUACUAUUCAACCUACUACCACA, the figures for the “pre-steady-state target cleavage rate” value in assay [1] and in assay [2] were 0.093 ± 0.0098 and 0.00327 ± 0.0022, respectively.
In the same order, the values of GGAGUGGAUACUAUACAACCGACUACCUCA are 0.00279 ± 0.0026 and 0.00469 ± 0.0016.
Regarding GGAGACCUAACAUAUACAACCUACUACCUCA, the “pre-steady-state target cleavage rate” value in assay [1] stood at 0.026 ± 0.012; in assay [2], 0.0546 ± 0.02.
As to GGAGAGGAUACUAUACAAGCUACUACCUGA, the “pre-steady-state target cleavage rate” value was determined as 0.111 ± 0.015 in assay [1] and 0.00442 ± 0.0019 in assay [2].
The matching figures for GGAGACCUAUGAAAUACAACCUACUACCUCA: 0.0221 ± 0.0062 and 0.00445 ± 0.0038.
In the case of GGAGAGGAUACUAUUCAACCUUCUACCUCA, the entries for the “pre-steady-state target cleavage rate” value in assay [1] and in assay [2] were 0.00949 ± 0.0023 and 0.0031 ± 0.0028, respectively.
As to GGAGUGGAUUCUAUACAACCUACUACGUCA, the “pre-steady-state target cleavage rate” value in assay [1] stood at 0.0598 ± 0.0076; in assay [2], 0.0027 ± 0.0024.
In the same order, the values of GGAGACGAUAACUAUACAACCUACUACCUCA are 0.116 ± 0.0099 and 0.0617 ± 0.023.
The matching figures for “GGAGACCUAUCUAUACAACCUACUACCUCU [g2:g20:cont:t1U]”: 0.0927 ± 0.011 and 0.993 ± 0.45.
The matching figures for GGAGACCUAACUAUACAACCUACUACCGUCA: 0.15 ± 0.034 and 0.0162 ± 0.0091.
GGAGACCAUACUAUACAACCUACUACCAGA: the figures for the “pre-steady-state target cleavage rate” value in assay [1] and in assay [2] were 0.169 ± 0.027 and 0.00458 ± 0.0019, respectively.
